Source: PubChem BioAssay (NCATS)
Records with an inconclusive call do not appear. Values without a mark were called inactive. Calls come from the whole dose curve; as a rule, active = well fitted inhibition curve with a large enough effect; inconclusive = small, poorly fitted or top-dose-only effect; inactive = flat fitted curve, though single readings scatter.
% is set by controls: 0 for no effect and ±100 for the full control effect.

The compounds below were run on MCC-26 (assay: qHTS assay to identify novel small-molecules to repurpose for Merkel cell carcinoma treatment (AID 1296009; note: nearly all actives have a fitted effect of over 60% in size)). Settings: MCC and control cell lines, CellTiter-Glo viability, 72 h; series mostly up to 46 µM; activity change, negative = cytotoxicity: at the top concentration.
Text: MCC is a rare and aggressive neuroendocrine skin cancer with limited treatment options. Approximately 80% of MCCs have the Merkel cell polyomavirus (MCPyV) DNA integrated into the host genome (virus-positive: VP-MCC) and viral oncogenes drive oncogenesis. The remaining MCCs are virus-negative (VN-MCC) and are caused by UV mutagenesis. To identify novel treatments for VP-MCC and/or VN-MCC we screened three VP-MCC cell lines (WAGA, MKL-1, MKL-2), three VN-MCC cell lines (MCC-13, MCC-26, UISO), and four immortalized, non-transformed control cell lines (HaCaT, HEK293T, CRL7250, NIH-3T3) against ~2,400 compounds in the NCGC Pharmaceutical Collection (NPC) and ~1,900 compounds in the Mechanism Interrogation PlatE (MiPE). Using cell viability as a readout (CellTiter-Glo assay) we found both overlapping and distinct drugs that can be repurposed for the treatment of VP-MCC and VN-MCC.
A high-throughput screen was conducted in 1536-well white flat bottom plates (Corning) on a Kalypsys robotic system. Cell lines WAGA, MKL-1, MKL-2, MCC-13, MCC-26, UISO, HaCaT, HEK293T, CRL7250, and NIH-3T3 were screened against 2 small molecule annotated drug libraries NPC and MIPE in dose response (8 and 11 pt. respectively) measuring cell viability after 72 hours of incubation. […] A 1,536 pintool (Kalypsys) was used to transfer 23 nL of compound in DMSO to the 1,536-well assay plates. After 72 hr incubation at 37 degree celsius, 2.5 uL of CellTiter-Glo (Promega) was dispensed into each well using a BiorapTR. Plates were incubated at room temperature for 10 min, transferred to a ViewLux (PerkinElmer) and the luminescence was recorded using an exposure time of 2 seconds. Relative luminescence units (RLUs) were normalized to in-plate controls (no cells as a positive (cytotoxicity) control, DMSO as negative control) and the normalized data was processed using NCATS in-house software.
For `CC1CC(OC(=O)c2ccccc2O)CC(C)(C)C1` (stereo not given), the “activity change, negative = cytotoxicity” value was 3.73%. With `CCN[C@H]1CN(CCCOC)S(=O)(=O)c2sc(S(N)(=O)=O)cc21` the “activity change, negative = cytotoxicity” value was 1.2%. `CC1CCN(CCCC(=O)c2ccc(F)cc2)CC1` was tested, and the “activity change, negative = cytotoxicity” value was -1.39%. In the case of `Cn1cc(C(=O)[C@@H]2CCc3nc[nH]c3C2)c2ccccc21`, the “activity change, negative = cytotoxicity” value is reported as -2.24%. For `O=C1c2ccccc2C(=O)C1c1ccc(Br)cc1`, the “activity change, negative = cytotoxicity” value was 1.19%. In the case of `OCCN1C[C@H](O)[C@@H](O)[C@H](O)[C@H]1CO`, the “activity change, negative = cytotoxicity” value is reported as 5.93%. In the case of `Cc1onc(-c2ccccc2)c1-c1ccc(S(N)(=O)=O)cc1`, the “activity change, negative = cytotoxicity” value is reported as -0.708%. In the case of `CCOc1cc(NC(C)=O)ccc1C(=O)OC`, the “activity change, negative = cytotoxicity” value is reported as -0.407%. In the case of `CCCCCC(N)=O`, the “activity change, negative = cytotoxicity” value is reported as 15.2%. With `CC(=O)OCC(=O)[C@@]1(O)CC[C@H]2[C@@H]3CCC4=CC(=O)C=C[C@]4(C)[C@@]3(F)[C@@H](O)C[C@@]21C` the “activity change, negative = cytotoxicity” value was -8.43%. `CCC(C)(CN(C)C)OC(=O)c1ccccc1` (stereo not given) was tested, and the “activity change, negative = cytotoxicity” value was 2.94%. In the case of `CC(=O)Nc1ccc(C(=O)O)cc1`, the “activity change, negative = cytotoxicity” value is reported as 10.2%. `NS(=O)(=O)c1cc(C2(O)NC(=O)c3ccccc32)ccc1Cl` (stereo not given) was tested, and the “activity change, negative = cytotoxicity” value was 13.4%. `CC[N+](CC)(CC(=O)Nc1c(C)cccc1C)Cc1ccccc1` was tested, and the “activity change, negative = cytotoxicity” value was 4.31%. In the case of `CCOc1ccc(C(=O)OCCN(CC)CC)cc1`, the “activity change, negative = cytotoxicity” value is reported as -12.7%. In the case of `Cc1c(NC(C)C)c(=O)n(-c2ccccc2)n1C`, the “activity change, negative = cytotoxicity” value is reported as 7.68%. `O=C(O)CCCCC1CCSS1` (stereo not given) was tested, and the “activity change, negative = cytotoxicity” value was 9.96%. In the case of `Cc1ccc(S(=O)(=O)NC(=O)NC2CCCCCCC2)cc1`, the “activity change, negative = cytotoxicity” value is reported as 11.4%. `CC(=O)N1C[C@H](O)C[C@H]1C(=O)O` was tested, and the “activity change, negative = cytotoxicity” value was -2.04%. For `COc1ccc(C(=O)N2CCN(CC(=O)N3CCOCC3)CC2)cc1`, the “activity change, negative = cytotoxicity” value was 11.8%. `O=C1C(c2[nH]c3ccccc3c2O)=Nc2ccccc21` was tested, and the “activity change, negative = cytotoxicity” value was -1.9%. For `CCOC(=O)[C@H](CCc1ccccc1)N[C@@H](C)C(=O)N1CCC[C@H]1C(=O)O`, the “activity change, negative = cytotoxicity” value was 7.81%. With `OCc1ccc(Cl)cc1Cl` the “activity change, negative = cytotoxicity” value was 9.96%. For `NNC(=O)CP(=O)(c1ccccc1)c1ccccc1`, the “activity change, negative = cytotoxicity” value was 3.13%. With `CCCCCC(C)N` (stereo not given) the “activity change, negative = cytotoxicity” value was 18.5%. In the case of `FC(F)(F)C(Cl)Br` (stereo not given), the “activity change, negative = cytotoxicity” value is reported as -2.46%. In the case of `CCCCCOC(=O)Nc1nc(=O)n([C@@H]2O[C@H](C)[C@@H](O)[C@H]2O)cc1F`, the “activity change, negative = cytotoxicity” value is reported as 4.17%. For `CC(=O)Nc1ccccc1`, the “activity change, negative = cytotoxicity” value was 3.26%. For `CCN(CC)C(=O)c1cccc(C)c1`, the “activity change, negative = cytotoxicity” value was 9.18%. In the case of `NS(=O)(=O)c1cc2c(cc1C(F)(F)F)NCNS2(=O)=O`, the “activity change, negative = cytotoxicity” value is reported as -3.53%. In the case of `CC(=O)Oc1cccc(O)c1`, the “activity change, negative = cytotoxicity” value is reported as 7.37%. `CCCCCCCC(=O)OCC(COC(=O)CCCCCCC)OC(=O)CCCCCCC` was tested, and the “activity change, negative = cytotoxicity” value was 4.29%. With `O[C@@H]1CO[C@H]2[C@@H]1OC[C@@H]2O` the “activity change, negative = cytotoxicity” value was -4.64%. `CCOC(=O)c1cccnc1` was tested, and the “activity change, negative = cytotoxicity” value was 8.04%. `Cc1cc(OI)c(C(C)C)cc1-c1cc(C(C)C)c(OI)cc1C` was tested, and the “activity change, negative = cytotoxicity” value was 4.7%. `Cc1cc(=O)[nH]c(=S)[nH]1` was tested, and the “activity change, negative = cytotoxicity” value was 11.9%. With `O=C(O)/C=C/c1ccc(Cn2ccnc2)cc1` the “activity change, negative = cytotoxicity” value was 2.32%. For `C=CCNC(N)=S`, the “activity change, negative = cytotoxicity” value was 7.09%. For `CC1(C)[C@@H](OC(=O)CCC(=O)O)CC[C@]2(C)[C@H]3C(=O)C=C4[C@@H]5C[C@@](C)(C(=O)O)CC[C@]5(C)CC[C@@]4(C)[C@]3(C)CC[C@@H]12`, the “activity change, negative = cytotoxicity” value was 13.1%. In the case of `CN1C[C@@H]2C[C@H]1CN2c1cc2c(cc1F)c(=O)c(C(=O)O)cn2C1CC1`, the “activity change, negative = cytotoxicity” value is reported as -1.35% [at 16.1 µM].
